In PubChem BioAssay AID686978 (National Center for Advancing Translational Sciences (NCATS), 2013):
The campaign covered roughly 420,000 compounds. About 64,000 (15%) were called active. Not shown: some 27% with an inconclusive outcome. The call rests on the fitted dose curve; in most records, active means well fitted inhibition curve with a large enough effect; inconclusive means small, poorly fitted or top-dose-only effect; inactive means flat fitted curve, though single readings scatter. The list is a sample of the results.

Test: qHTS for Inhibitors of human tyrosyl-DNA phosphodiesterase 1 (TDP1): qHTS in cells in absence of CPT; further: nearly all actives have a fitted effect of over 55% in size
Details: DT40 Tdp1-/- hTDP1 cells, no CPT, ATP luminescence, 48 h; activity change, negative = growth inhibition: at 46.2 µM (top of the series)
Summary of the method: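 Stably hTDP1-transfected Tdp1-null chicken DT40 cells were treated with library compounds minus camptothecin and grown for at least 48 hr at 37 °C, after which cellular ATP was quantified by luminescence.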
On the % scale 0 is the no-effect control and ±100 the full control effect; potency means the concentration at half of the fitted maximal effect.

SMILES	activity change, negative = growth inhibition	Potency
CCCCN(C=O)c1c(CC)nc2c(OCc3ccccc3C(=O)OC)cccn12	–	20.6 µM (active)
Cc1ccc(-c2csc(N3CCN(c4cc5c(cc4Cl)nc(-c4ccncc4)n5CCOCCO)CC3)n2)cc1	–	29.1 µM (active)
C=CCN1C(=O)c2ccc(C(=O)N3CCC(C(=O)OCC)CC3)cc2C1=O	-1.68% (inactive)	–
Cc1cc(NC(=O)CS(=O)(=O)c2cn(C)c3ccccc23)no1	-17.2% (inactive)	–
COCCSc1nnc(NC(=O)CCS(=O)(=O)Cc2ccccc2)s1	-12.4% (inactive)	–
CN[C@@H]1[C@H](O[C@H]2[C@H](O[C@H]3[C@H](O)[C@@H](O)[C@H](N=C(N)N)[C@@H](O)[C@@H]3N=C(N)N)O[C@@H](C)[C@]2(O)CO)O[C@@H](CO)[C@H](O)[C@H]1O	-5.68% (inactive)	–
Cn1c2ccccc2c2c(C(=O)N3CCN(c4ccc(F)cc4)CC3)cn(C3CCCC3)c(=O)c21	–	23.1 µM (active)
CNC(=O)NC(=O)CSc1nnc(-c2ccc(F)cc2)n1CC1CCCO1 (centres undefined)	-4.38% (inactive)	–
COC(=O)c1ccc(CSc2nc3cc(Cl)ccc3o2)cc1	-11.2% (inactive)	–
Cc1ccc2nc(N(CCN(C)C)C(=O)C3=COCCO3)sc2c1	14.5% (inactive)	–
CCN(Cc1ccncc1)C(=O)c1cccc(S(=O)(=O)N2CCOCC2)c1	-1.97% (inactive)	–
CCOCCc1nn2c(=O)cc(CSCC(=O)Nc3cccc(C)c3C)nc2s1	-7.26% (inactive)	–
Cc1ccc2nc(-c3ccncc3)cc(C(=O)Nc3ccc4c(c3)OCCO4)c2c1	–	10.3 µM (active)
O=C(Nc1ccc(N2CCCC2=O)cc1)c1cncc(Br)c1	-23.8% (inactive)	–
COc1ccccc1C(=O)N/C(=C/c1ccco1)C(=O)Nc1ccc(C(=O)O)cc1	-16.4% (inactive)	–
Cc1nc2ccccc2n1CC(O)c1ccccc1 (centres undefined)	–	inactive
CC(=O)Nc1ccc(S(=O)(=O)Nc2cccc(NC(=O)C(C)(C)C)c2)cc1	-25.7% (inactive)	–
CCc1nn(CC(=O)NCC(C)c2ccccc2)c(=O)c2cc3occc3n12 (centres undefined)	-24.4% (inactive)	–
Cc1cc(C)cc(NC(=O)Cn2cnc3c(nnn3Cc3ccc(F)cc3)c2=O)c1	0.0292% (inactive)	–
CC[C@@H]1CCCCc2ccccc2[C@@H](C(=O)C[C@H](O)CC(C)=O)OC1=O	-13.8% (inactive)	–
Cc1ccc(Oc2ccc3c(c2)C(=O)N(c2cccc4cccnc24)C3=O)cc1	-7.81% (inactive)	–
CCN1CCN(C(=O)c2cc3cc4ccc(OC)cc4nc3s2)CC1	-22.2% (inactive)	–
COCCn1c(=O)c(CCc2ccccc2)nc2cncnc21	22.6% (inactive)	–
Cc1csc2nc(O)c(C(=O)NCCN3CCOCC3)c(=O)n12	-6.85% (inactive)	–
NS(=O)(=O)c1ccc(NC(=S)N2CCCC2)cc1	17.6% (inactive)	–

SMILES	activity change, negative = growth inhibition	Potency
Cc1ccc(S(=O)(=O)N2CCN(C(=O)CCC(=O)NC3CCCc4ccccc43)CC2)cc1 (centres undefined)	-21.4% (inactive)	–
O=C(Nc1ccc2nc(SCCOc3ccccc3)sc2c1)c1ccco1	–	23.1 µM (active)
CCCCOc1ccc(CSC(=N)N)cc1[N+](=O)[O-]	–	11.6 µM (active)
COc1ccccc1NC(=O)C1=C(C)NC(=O)NC1c1ccc(C)s1 (centres undefined)	-13.6% (inactive)	–
COCCN(C(=S)Nc1ccccc1OC)C1CCN(C(C)C)CC1	13.4% (inactive)	–
CCOc1cc(S(=O)(=O)NC2CC(C)(C)NC(C)(C)C2)ccc1F	-14.5% (inactive)	–
CCC(CO)Oc1cc(NC(=O)c2cccc(F)c2)c2ncn(C(C)C)c2c1 (centres undefined)	-28.2% (inactive)	–
O=C(c1csnn1)N1CCC2(CC1)CN(c1ncccn1)C2	-14.4% (inactive)	–
Cc1ccc(C)c(S(=O)(=O)N2CCN(c3ncnc4sccc34)CC2)c1	–	3.66 µM (active)
N/C(=N\OC(=O)c1ccc([N+](=O)[O-])cc1)c1ccccn1	6.67% (inactive)	–
CC(CCc1ccc(O)cc1)NCc1ccc(Cl)cc1Cl (centres undefined)	–	18.4 µM (active)
CC(C)Nc1nnc(SC(C)C(=O)N(C)C2CCCCC2)s1 (centres undefined)	-20.8% (inactive)	–
CCC1(C(=O)c2ccccc2)C(c2cccc([N+](=O)[O-])c2)C1(C(=O)OC)C(=O)OC (centres undefined)	–	13 µM (active)
Cc1cc(C)n2nc(C(=O)N3CCN(Cc4ccc5c(c4)OCO5)CC3)nc2n1	-14.8% (inactive)	–
CC(C)(C)c1ccc(S(=O)(=O)NC(=O)C2(C)CCN2C(=O)CC2CC2)cc1 (centres undefined)	-2.27% (inactive)	–
O=C(O)c1[nH]c2ccccc2c1C(c1cccc(O)c1)c1c(C(=O)O)[nH]c2ccccc12	14.1% (inactive)	–
CCOc1ccc(/C=C/C(=O)OCC(=O)c2ccccc2OC)cc1OC	–	20.6 µM (active)
Cc1ccc(S(=O)(=O)N2CCC(Oc3ccc(-n4cnnn4)cc3)CC2)cc1	-1.55% (inactive)	–
O=C(NCCN1CCOCC1)c1ccc2c(c1)ncn2C1CCCC1	3.13% (inactive)	–
Cc1ccc(-c2onc(C)c2C)cc1S(=O)(=O)Nc1ccccn1	-25.3% (inactive)	–
O=c1[nH]cnc(O)c1C(c1ccc(F)cc1)c1c(O)nc[nH]c1=O	-6.26% (inactive)	–
O=C(Nc1ccc(OC(F)(F)F)cc1)c1ccc2c(c1)no[n+]2[O-]	–	3.66 µM (active)
CC1(C(=O)Nc2cccc3c2CCCC3)CCN1C(=O)C1(c2ccccc2)CC1 (centres undefined)	–	14.6 µM (active)
CCOC(=O)C1CCN(Cc2ccc(-c3ccccc3)cc2)CC1	3.59% (inactive)	–
Cc1cc(C)c(NC(=O)Cn2c(SCC(=O)NCc3ccccc3)nc3ccccc32)c(C)c1	–	18.4 µM (active)

SMILES	activity change, negative = growth inhibition	Potency
COc1cc(Cl)c(C)cc1NC(=O)[C@@H]1CCCN1C(=O)c1cccs1	-3.66% (inactive)	–
COc1ccc(CCNC(=O)c2ccco2)cc1	-29.5% (inactive)	–
COc1ccc(/C(O)=C2\C(=O)C(=O)N(Cc3ccco3)C2c2ccc(OC)cc2OC)cc1 (centres undefined)	-12.4% (inactive)	–
Cc1ccc(SCCC(=O)NCc2ccccn2)cc1	4.23% (inactive)	–
Cc1ccccc1OCCOc1ccc([N+](=O)[O-])cc1/C=N/n1cnnc1	–	1.46 µM (active)
CCCNC(=O)c1cc(C2CCCN(C(=O)c3ccc4c(c3)CCO4)C2)on1 (centres undefined)	6.81% (inactive)	–
COc1ccc(NC(=O)C(CC(C)C)NS(=O)(=O)c2ccc3c(c2)CCN3C(C)=O)cc1OC (centres undefined)	-10.4% (inactive)	–
CCNc1nc(N)nc(Oc2ccc(OCC)nn2)n1	-5.62% (inactive)	–
O=C(Nc1ccccc1C(F)(F)F)c1cc(-c2ccc(O)cc2)on1	-22.7% (inactive)	–
CN1CCN(S(=O)(=O)c2ccc(NC(=O)c3ccco3)cc2)CC1	3.04% (inactive)	–
CC/C(=N/Nc1ccccc1)c1cnnc(SC)n1	8.67% (inactive)	–
CN(C)/C=C(/C(=O)c1ccccc1Cl)S(C)(=O)=O	-2.14% (inactive)	–
C=CCC(NCc1ccco1)c1ccc(OC)cc1 (centres undefined)	-9.38% (inactive)	–
Cc1cc(C)c(C=NNc2nc3c([nH]2)c(=O)n(C)c(=O)n3C)c(C)c1	1.78% (inactive)	–
CC(=O)Nc1ccc(-c2ccnc3c2CC(C(=O)NC(C)C)O3)cc1 (centres undefined)	-21.1% (inactive)	–
CC(=O)Nc1ccc(NC(=O)c2ccc3c(c2)C(=O)N(c2ccccc2C)C3=O)cc1	5.82% (inactive)	–
Cc1ccc(S(=O)(=O)NC2CCCCCC2)cc1	-3.72% (inactive)	–
N#CC1(NC(=O)COC(=O)Cc2n[nH]c(=O)c3ccccc23)CCCCC1	1.42% (inactive)	–
Nc1ccc2nn(-c3ccc(Cl)cc3)nc2c1	–	9.2 µM (active)
CCNC(=O)C1(C)CCCN(C(=O)c2ccc3ccccc3n2)C1 (centres undefined)	-3.43% (inactive)	–
COc1ccccc1C(=O)CSc1cccc[n+]1[O-]	-0.265% (inactive)	–
Cc1nc(N2CCOCC2)c2c(C)c(C(=O)Nc3ccc(C(F)(F)F)cc3)sc2n1	–	18.4 µM (active)
Cc1ccc(S(=O)(=O)N2[C@@H](c3ccc(Br)cc3)C(C(=O)O)=C[C@H]2CC2CCCC2)cc1	-12.9% (inactive)	–
COc1cccc(CN2CCNC(=O)C2CC(=O)N(C)CCc2ccccn2)c1 (centres undefined)	5.47% (inactive)	–
CC1=NNC(=O)C1CCC(=O)N/N=C(\C)c1ccc(Cl)cc1 (centres undefined)	-2.58% (inactive)	–

SMILES	activity change, negative = growth inhibition	Potency
COc1ccc(-c2onc(C)c2-c2ccc3c(c2)OCCO3)c(O)c1	–	18.4 µM (active)
CC1COc2ccccc2N1C(=O)c1ccc(F)cc1 (centres undefined)	4.13% (inactive)	–
CCOC(=O)C(=CNc1cccc(C)n1)C(=O)OCC	-0.363% (inactive)	–
CC1=NN(C(=O)CCCc2ccccc2)C(O)(C(F)(F)F)C1 (centres undefined)	0.642% (inactive)	–
CC1CCc2c(c3ccccc3[nH]c2=O)O1 (centres undefined)	1.73% (inactive)	–
Cc1cc(OCC(=O)NCC(O)c2ccccc2)c2c(C)c(C)c(=O)oc2c1 (centres undefined)	-21.4% (inactive)	–
CC(C)(C)Oc1ncc(Br)c(OC(C)(C)C)n1	-2.08% (inactive)	–
CCCn1c(N)c(N(CCOC)C(=O)C2CCCC2)c(=O)[nH]c1=O	15.2% (inactive)	–
O=C(NC(=S)Nc1ccc(S(=O)(=O)Nc2ncccn2)cc1)c1cccc(Br)c1	-16.1% (inactive)	–
Cc1c(NS(=O)(=O)c2ccc(Cl)cc2)c(=O)n(-c2ccccc2)n1C	-6.89% (inactive)	–
CCOC(=O)CSC1=C(C#N)C(c2sccc2C)CC(=O)N1 (centres undefined)	–	3.55 µM (active)
Cc1cc(C)c(NC(=O)CN2CCCCCC2)c(C)c1	20.9% (inactive)	–
C=CCCC(=O)Nc1nc(C)c(-c2csc(Nc3ccc(Cl)cc3)n2)s1	–	13 µM (active)
CCOc1ccc(C(=O)N(Cc2ccc(N(C)C)cc2)C2CCS(=O)(=O)C2)cc1 (centres undefined)	-14.1% (inactive)	–
O=C(OCc1cn([C@@H]2C[C@H](c3ccc(Cl)cc3)N(Cc3cccs3)C[C@H]2O)nn1)c1ccccc1	-8.11% (inactive)	–
CCOc1cc(/C=N/O)cc(Br)c1OC	-23.1% (inactive)	–
C[C@H](C(=O)CC(=O)OC(C)(C)C)[C@H](O)c1ccc(C(F)(F)F)cc1	-27.5% (inactive)	–
O=C(NCc1ccc2c(c1)OCO2)C(=O)NCC1OCCN1S(=O)(=O)c1ccc(F)cc1 (centres undefined)	-8.46% (inactive)	–
Cc1ccc(S(=O)(=O)NCC(=O)NNC(=O)c2ccc(Br)cc2)cc1C	-12.9% (inactive)	–
CCOc1ccc(C(=O)Nc2c3c(nn2-c2ccccc2)CS(=O)(=O)C3)cc1	-0.524% (inactive)	–
CCCNC(=O)c1c(Cl)cnn1-c1ccc(C)cc1	-16% (inactive)	–
Cc1ccccc1S(=O)(=O)N1[C@@H](c2cccc(Cl)c2)C(C(=O)O)=CC[C@H]1c1ccc(Cl)cc1	-5.82% (inactive)	–
O=[N+]([O-])c1ccc2[nH]c3c(c2c1)CCCC3O (centres undefined)	-21.5% (inactive)	–
COc1ccc(CNC(=O)COC(=O)C2=Cc3ccccc3OC2)cc1	-21.4% (inactive)	–
